Source: PubChem (The Scripps Research Institute Molecular Screening Center)
In the library only some 2.3% were active in any assay of this set; here they are far more common.
M1 PAM: potentiates human M1 receptor response to acetylcholine; P11229; CHO-K1 hM1, Fluo-8 calcium fluorescence, ACh EC20; 0% = ACh EC20, 100% = maximal ACh; activation, % at 3 µM; hit rate 0.088% among 360,000; in the data active = activation above about 19%, passing the limit was not always enough
Target sequence (P11229 whole entry, looked up): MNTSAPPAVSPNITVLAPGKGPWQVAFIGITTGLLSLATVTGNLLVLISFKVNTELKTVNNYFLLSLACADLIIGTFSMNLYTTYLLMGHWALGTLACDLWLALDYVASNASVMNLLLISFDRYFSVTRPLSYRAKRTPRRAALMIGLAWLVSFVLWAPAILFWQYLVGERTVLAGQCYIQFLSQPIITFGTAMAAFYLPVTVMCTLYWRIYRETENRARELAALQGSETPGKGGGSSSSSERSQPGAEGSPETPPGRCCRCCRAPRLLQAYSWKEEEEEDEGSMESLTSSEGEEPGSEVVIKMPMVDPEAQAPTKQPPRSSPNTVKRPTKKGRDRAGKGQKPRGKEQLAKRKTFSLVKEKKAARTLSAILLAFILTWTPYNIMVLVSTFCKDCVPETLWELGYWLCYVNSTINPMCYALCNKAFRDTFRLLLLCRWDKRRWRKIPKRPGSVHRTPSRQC
CHO-K1 Ca antag: M1 antagonist counterscreen hit in parental CHO-K1 cells; ATP-induced calcium, Fluo-8 fluorescence; inhibition, % at 3 µM; hit rate 0.6% among 360,000; AID 602250;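 active = inhibition above a per-plate cutoff, the plate's mean sample inhibition plus 3 SD, cut at about 24% in these data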;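 note: 0% = DMSO plus EC80 ATP and 100% = DMSO alone without ATP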
M1 ag parental: M1 agonist counterscreen hit in parental CHO-K1 cells; hit rate 0.48% among 360,000; Fluo-8 calcium fluorescence; scaled to maximal ATP response, vehicle zero; activation, % at 3 µM; in the data active = activation above about 15%;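 note: untransfected CHO-K1 host cells lacking M1 receptor as counterscreen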
CHRM1 antagonist: blocks human M1 muscarinic receptor | P11229 | CHO-K1 hM1, Fluo-8 calcium fluorescence, ACh EC80 antagonist | inhibition, % at 3 µM | hit rate 1.3% among 360,000 | AID 588852;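 active = percent inhibition above its own plate's cutoff, namely the mean of that plate's compound wells plus 3 SD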;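 note: peak over basal fluorescence ratio during 140 s after agonist addition; 0% = ACh EC80 plus DMSO and 100% = DMSO alone without agonist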
M1 PAM parental: M1 PAM counterscreen hit in parental CHO-K1 cells; hit rate 0.02% among 360,000; ATP EC20, Fluo-8 calcium fluorescence; 0% at ATP EC20, 100% at ATP max; activation, % at 3 µM; AID 602247;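 active = activation above the run cutoff, the mean activation of all test compounds plus 3 SD, cut at about 40% in these data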;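 note: peak over basal fluorescence ratio in a 140 s read after ATP addition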
CHRM1 agonist: activates human CHRM1 receptor; activation, % at 3 µM; AID 588814; CHO-K1 hM1, Fluo-8 calcium fluorescence, agonist mode; 0% DMSO, 100% acetylcholine EC100; hit rate 0.33% among 360,000;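 active = activation above the run's mean compound activation plus 3 SD, cut at about 16% in these data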;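 note: peak over basal fluorescence ratio within a 140 s kinetic read after compound addition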
Numbers without * were called inactive.

`CCC1CCCCN1CCCNC(=O)CSc1nc2nc(C)c(Cc3ccccc3Cl)c(C)n2n1` (centres undefined) gave M1 PAM -23, CHO-K1 Ca antag -8, M1 ag parental 1, CHRM1 antagonist 51*, M1 PAM parental 17 and CHRM1 agonist -5.
For CCOC(=O)c1c(-c2ccccc2)oc2cc(CN(C)C)c(O)c(CN(C)C)c12 the results were M1 PAM -2, CHO-K1 Ca antag -6, M1 ag parental 2, CHRM1 antagonist 10, M1 PAM parental 4 and CHRM1 agonist -6.
Screening CC(OC(=O)c1cc(Br)ccc1O)C(=O)Nc1ccc(S(=O)(=O)N2CCCC2)cc1 (centres undefined) returned M1 PAM -1, CHO-K1 Ca antag 8, M1 ag parental 7, CHRM1 antagonist 16, M1 PAM parental -30 and CHRM1 agonist 2.
`COc1ccc(-c2c[n+]3c(n2-c2ccccc2)SCC3)cc1OC` gave M1 PAM 5, CHO-K1 Ca antag -9, M1 ag parental 1, CHRM1 antagonist -3, M1 PAM parental 10 and CHRM1 agonist -8.
`CCOc1ccccc1N(CC)C(=O)c1nn(C)c2c1CSc1ccccc1-2` gave M1 PAM 0, CHO-K1 Ca antag -14, M1 ag parental 0, CHRM1 antagonist -4, M1 PAM parental 4 and CHRM1 agonist -4.
Screening CCCN1C(=O)/C(=C/c2ccc(N3CCOCC3)cc2)NC1=S returned M1 PAM -9, CHO-K1 Ca antag 15, M1 ag parental 24*, CHRM1 antagonist 26, M1 PAM parental 1 and CHRM1 agonist 14.
Screening O=C(NC1CC1)c1cccc2c1C(=O)c1ccc(N3CCC(Cc4ccccc4)CC3)cc1S2(=O)=O returned M1 PAM -11, CHO-K1 Ca antag 2, M1 ag parental 7, CHRM1 antagonist 26, M1 PAM parental 2 and CHRM1 agonist 21*.
`CCC1(c2ccc(F)cc2)NC(=O)N(CC(=O)Nc2ccccc2Cl)C1=O` (centres undefined) gave M1 PAM 3, CHO-K1 Ca antag -8, M1 ag parental 15*, CHRM1 antagonist -8, M1 PAM parental -7 and CHRM1 agonist 36*.
Screening Cc1ccccc1C(=O)NNC(=S)NC(=O)c1ccc(Cl)cc1Cl returned M1 PAM -25, CHO-K1 Ca antag 12, M1 ag parental 89*, CHRM1 antagonist 18, M1 PAM parental -13 and CHRM1 agonist 85*.
`CC(C)[C@H](NS(=O)(=O)c1ccc2c(c1)OCCO2)C(=O)OCC(=O)Nc1ccccc1Cl` gave M1 PAM 8, CHO-K1 Ca antag -7, M1 ag parental 3, CHRM1 antagonist -6, M1 PAM parental -6 and CHRM1 agonist -8.
Cc1ccc(C(=O)Nc2cc([N+](=O)[O-])ccc2C)cc1 was read as M1 PAM -2, CHO-K1 Ca antag -5, M1 ag parental 0, CHRM1 antagonist 3, M1 PAM parental -2 and CHRM1 agonist -9.
`CCOC(=O)c1[nH]c(CN2CCN(c3ccc(OC)cc3)CC2)c(C(=O)OCC)c1C` gave M1 PAM -1, CHO-K1 Ca antag -17, M1 ag parental 10, CHRM1 antagonist 3, M1 PAM parental 5 and CHRM1 agonist 16*.
C=CCn1c(C)cc(C(=O)COC(=O)CCc2cc(OC)c(OC)c(OC)c2)c1C was read as M1 PAM -2, CHO-K1 Ca antag -6, M1 ag parental 0, CHRM1 antagonist -5, M1 PAM parental 5 and CHRM1 agonist 1.
CC(C(=O)Nc1ccc(OCc2ccccc2)cc1)N1CCCC1 (centres undefined) was read as M1 PAM -24, CHO-K1 Ca antag 0, M1 ag parental 1, CHRM1 antagonist 49*, M1 PAM parental -13 and CHRM1 agonist -8.
Cc1nn(-c2ccccc2)c(C)c1C(=O)OC(C)C(=O)NC1CCCCC1C (centres undefined) was read as M1 PAM -14, CHO-K1 Ca antag 6, M1 ag parental 1, CHRM1 antagonist 30*, M1 PAM parental -9 and CHRM1 agonist 1.
Screening Cc1ccc(C(NC(=O)C2CCN(CCOc3ccccc3)CC2)c2ccccn2)cc1 (centres undefined) returned M1 PAM -24, CHO-K1 Ca antag -14, M1 ag parental 1, CHRM1 antagonist 33*, M1 PAM parental 10 and CHRM1 agonist -9.
For COCOc1cccc(CN2CCC(C)(Oc3ccc(C(C)=O)cc3)C2)c1 (centres undefined) the results were M1 PAM -10, CHO-K1 Ca antag 13, M1 ag parental -1, CHRM1 antagonist 29*, M1 PAM parental 1 and CHRM1 agonist -9.
Screening COC(=O)[C@@H]1CCCN1C(=O)c1ccc(OC2CCN(Cc3ccccn3)CC2)cc1 returned M1 PAM 28*, CHO-K1 Ca antag -13, M1 ag parental 0, CHRM1 antagonist -22, M1 PAM parental -10 and CHRM1 agonist -4.
Cc1cccc(NC(=O)C2CCCN2/C=C/C(=O)C(F)(F)F)c1C (centres undefined) was read as M1 PAM 8, CHO-K1 Ca antag -3, M1 ag parental 5, CHRM1 antagonist -3, M1 PAM parental 22 and CHRM1 agonist -7.
`CCC(=O)N(c1nnc(SCC(=O)Nc2sccc2C(N)=O)s1)C1CC1` gave M1 PAM -5, CHO-K1 Ca antag 7, M1 ag parental 2, CHRM1 antagonist 2, M1 PAM parental -2 and CHRM1 agonist -1.
For N#C/C(=C\c1ccc(N2CCCCC2)o1)C(N)=O the results were M1 PAM 5, CHO-K1 Ca antag 7, M1 ag parental 7, CHRM1 antagonist -7, M1 PAM parental 7 and CHRM1 agonist -3.
`CCN1C(=O)c2cccc3c(Cl)ccc(c23)C1=O` gave M1 PAM 6, CHO-K1 Ca antag -14, M1 ag parental 2, CHRM1 antagonist -5, M1 PAM parental 27 and CHRM1 agonist -6.
`C=CCc1cc(Cl)ccc1OCCN(C)C` gave M1 PAM -19, CHO-K1 Ca antag -16, M1 ag parental 2, CHRM1 antagonist 25*, M1 PAM parental 28 and CHRM1 agonist -7.
For COCCC1CCCCN1C(=O)c1cc(COc2ccc(-n3cncn3)cc2)on1 (centres undefined) the results were M1 PAM -4, CHO-K1 Ca antag 25*, M1 ag parental 15, CHRM1 antagonist 31*, M1 PAM parental -17 and CHRM1 agonist 6.
`Cc1ccc(S(=O)(=O)Nc2ccc3cn[nH]c3c2)c(C)c1` gave M1 PAM 6, CHO-K1 Ca antag -2, M1 ag parental 5, CHRM1 antagonist -5, M1 PAM parental 0 and CHRM1 agonist 7.
For CCN(CC)CCOC(=O)c1c(C)oc2ccc(OC)cc12 the results were M1 PAM -24, CHO-K1 Ca antag -24, M1 ag parental 0, CHRM1 antagonist 25*, M1 PAM parental -1 and CHRM1 agonist -8.
